D1 potentiator: Potentiators of Human D1 Dopamine Receptor: qHTS; D(1A) dopamine receptor (Homo sapiens), P21728; HEK293 TREx D1 cells, calcium flux, dopamine EC20 potentiation; potentiation, % at 10 µM; hit rate 0.036% among 360,000; in the data active = potentiation above about 30%
Target sequence (P21728 whole entry, looked up): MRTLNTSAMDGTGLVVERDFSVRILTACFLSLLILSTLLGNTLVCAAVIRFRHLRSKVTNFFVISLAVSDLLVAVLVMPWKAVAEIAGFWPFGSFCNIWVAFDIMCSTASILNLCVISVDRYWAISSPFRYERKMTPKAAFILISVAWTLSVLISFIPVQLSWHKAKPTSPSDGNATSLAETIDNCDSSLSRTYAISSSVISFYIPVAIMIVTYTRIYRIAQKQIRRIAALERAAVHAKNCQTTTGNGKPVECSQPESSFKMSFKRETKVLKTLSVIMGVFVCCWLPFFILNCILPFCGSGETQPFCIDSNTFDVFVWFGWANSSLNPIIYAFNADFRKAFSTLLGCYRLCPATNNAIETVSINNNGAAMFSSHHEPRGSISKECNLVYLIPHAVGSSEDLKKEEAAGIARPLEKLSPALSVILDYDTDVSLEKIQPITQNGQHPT
TRHR PAM: qHTS for Small Molecule Agonists and Allosteric Enhancers of Human TRH Receptor: Primary Screen for Enhancers; Thyrotropin-releasing hormone receptor (Homo sapiens), P34981; TRHR cells, fluo-8 calcium fluorescence, EC20 TRH enhancement; enhancement, % at 2 µM; hit rate 0.66% among 360,000; in the data active = enhancement above about 30%
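TRHR-expressing cells loaded with fluo-8 calcium dye were read kinetically (ex 480/em 530) during compound addition, then stimulated with an EC20 of TRH (10 nM final). Enhancement of the Gq-mediated intracellular calcium response was scored.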
D1 ag: Allosteric Agonists of the Human D1 Dopamine Receptor: qHTS; AID 504660, 2011; HEK293 T-REx D1 cells, calcium flux, agonist mode; activation, % at 2 µM; hit rate 1% among 360,000; D(1A) dopamine receptor (Homo sapiens), P21728
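Tetracycline-induced HEK293 TREx D1 cells, force-coupled to calcium signalling, were dye-loaded with a no-wash calcium kit. Compound was pin-added after a 10 s baseline. Fluorescence was read kinetically at 1 cycle/s for 180 s, with calcium rises flagged as agonism.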
TRHR ag: qHTS for Small Molecule Agonists and Allosteric Enhancers of Human TRH Receptor: Primary Screen for Agonists | Thyrotropin-releasing hormone receptor (Homo sapiens), P34981 | TRHR cells, calcium flux fluo-8, FDSS agonist mode | activation, % at 2 µM | hit rate 0.18% among 360,000 | AID 493084, 2011
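TRHR-expressing cells, plated overnight in medium with 10% serum, were loaded with fluo-8 calcium dye at room temperature. After a 10 s baseline, library compound was pin-added and calcium release was recorded kinetically (ex 480/em 530) as agonist response.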
D1 antagonist: Antagonist of Human D 1 Dopamine Receptor: qHTS; D(1A) dopamine receptor (Homo sapiens), P21728; HEK293 TREx D1 cells, calcium flux, dopamine EC80; hits give low values; activity change, negative = inhibition, % at 10 µM; hit rate 3.2% among 360,000; AID 504652, 2011; in the data active = activity change below about -30%
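Kinetic fluorescence of a calcium dye serves as the read-out. D1-expressing Hek293 Trex cells, induced overnight at 30 C, are exposed to compound for 180 s before an EC80 dopamine addition, then read 180 s further.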
Hits are given with their value. The list is not random: actives were taken first. Their share in the collection is about 4.7%. Cut-off read from the data, not from the text of the source, unless noted: active = activation above about 30%; inactive = the rest.

For CC1SC(=NC(=O)C(C)N2C(=O)c3ccccc3C2=O)NC1=O (stereo not given) the results were D1 potentiator inactive, TRHR PAM inactive, D1 ag inactive, TRHR ag inactive and D1 antagonist -34.
Cc1cccc(NC(=O)c2ccc(CN3CC(=O)N4CCCCC4C3=O)cc2)c1C (stereo not given) was read as D1 potentiator inactive, TRHR PAM 45, D1 ag inactive, TRHR ag inactive and D1 antagonist inactive.
`COc1ccccc1NC(=O)Cn1c(=O)n(CC2CCC(C(=O)NCCc3ccccc3)CC2)c(=O)c2ccccc21` (stereo not given) gave D1 potentiator inactive, TRHR PAM inactive, D1 ag inactive, TRHR ag inactive and D1 antagonist inactive.
For O=C(Nc1ccc2nc(-c3ccco3)c(-c3ccco3)nc2c1)N1CCCC1 the results were D1 potentiator inactive, TRHR PAM inactive, D1 ag inactive, TRHR ag inactive and D1 antagonist inactive.
O=C(Nc1cccc(F)c1)Nc1cccc(Cl)c1 was read as D1 potentiator inactive, TRHR PAM inactive, D1 ag inactive, TRHR ag inactive and D1 antagonist -53.
`COc1ccc(-c2cc(OC(=O)c3cccc(Cl)c3)c3c(C)oc(C)c3c(=O)c2)cc1` gave D1 potentiator inactive, TRHR PAM inactive, D1 ag inactive, TRHR ag inactive and D1 antagonist inactive.
`Cc1ccc(C(=O)/C=C/c2ccc(-c3ccc(C)cc3)o2)cc1` gave D1 potentiator inactive, TRHR PAM inactive, D1 ag inactive, TRHR ag inactive and D1 antagonist inactive.
`CC(=O)c1ccc(S(=O)(=O)Nc2cccc(-c3ccc4nncn4n3)c2)cc1` gave D1 potentiator inactive, TRHR PAM inactive, D1 ag inactive, TRHR ag inactive and D1 antagonist -36.5.
For Cc1nn(CC(=O)NCCc2ccco2)c(=O)c2nn(-c3ccccc3)c(C)c12 the results were D1 potentiator inactive, TRHR PAM inactive, D1 ag inactive, TRHR ag inactive and D1 antagonist inactive.
For COC(=O)c1ccc(NC2CC(=O)N(c3ccccc3C)C2=O)cc1 (stereo not given) the results were D1 potentiator inactive, TRHR PAM inactive, D1 ag inactive, TRHR ag inactive and D1 antagonist -32.8.
COc1ccc(CCN2CCC(CNC(=O)c3cnn(-c4ccccc4)c3C3CCN(C(=O)OC(C)(C)C)CC3)CC2)cc1 was read as D1 potentiator inactive, TRHR PAM inactive, D1 ag 37.9, TRHR ag inactive and D1 antagonist inactive.
O=C1c2ccccc2C(=O)N1CCN1CCCCC1 was read as D1 potentiator inactive, TRHR PAM inactive, D1 ag inactive, TRHR ag inactive and D1 antagonist inactive.
Screening Cc1ccc(C)c(NC(=O)CCc2ccc(C)o2)c1 returned D1 potentiator inactive, TRHR PAM inactive, D1 ag inactive, TRHR ag inactive and D1 antagonist inactive.
O=[N+]([O-])c1cnccc1Nc1ccccc1 was read as D1 potentiator inactive, TRHR PAM inactive, D1 ag inactive, TRHR ag inactive and D1 antagonist inactive.
Screening CCOc1ccccc1NC(=O)COC(=O)Cc1ccc(-c2ccccc2)cc1 returned D1 potentiator inactive, TRHR PAM inactive, D1 ag 39, TRHR ag inactive and D1 antagonist -37.
`COc1cc(OC)c(OC)cc1/C=C/c1nc2cc3ccccc3cc2c(=O)n1-c1ccc(Cl)cc1` gave D1 potentiator inactive, TRHR PAM inactive, D1 ag inactive, TRHR ag inactive and D1 antagonist inactive.
For Cc1ccc(CCNc2ncnc3onc(-c4ccc(Cl)cc4)c23)cc1 the results were D1 potentiator inactive, TRHR PAM inactive, D1 ag inactive, TRHR ag inactive and D1 antagonist inactive.
Oc1ccccc1C1=Nc2ncnn2C(c2ccc(F)cc2)C1 (stereo not given) was read as D1 potentiator inactive, TRHR PAM inactive, D1 ag inactive, TRHR ag inactive and D1 antagonist -42.
Screening COc1ccc(NC(=O)CCS(=O)(=O)c2cc3c(cc2C)NC(=O)CO3)cc1Cl returned D1 potentiator inactive, TRHR PAM inactive, D1 ag inactive, TRHR ag inactive and D1 antagonist inactive.
For CCc1ccc(S(=O)(=O)c2nnn(-c3cccc(C)c3)c2N)cc1 the results were D1 potentiator inactive, TRHR PAM inactive, D1 ag 63.8, TRHR ag inactive and D1 antagonist -30.3.
CN(C)S(=O)(=O)c1ccc(Cl)c(NC(=O)COC(=O)CCC(=O)c2cccs2)c1 was read as D1 potentiator inactive, TRHR PAM inactive, D1 ag inactive, TRHR ag inactive and D1 antagonist inactive.
For CCCC1=NN2C(=N)/C(=C\c3ccc(OCCOc4ccc(NC(C)=O)cc4)c(OC)c3)C(=O)N=C2S1 the results were D1 potentiator inactive, TRHR PAM 30.6, D1 ag inactive, TRHR ag inactive and D1 antagonist inactive.
Screening COc1ccc(C)cc1NC(=O)C(=O)NCC(c1cccnc1)N1CCc2ccccc21 (stereo not given) returned D1 potentiator inactive, TRHR PAM inactive, D1 ag inactive, TRHR ag inactive and D1 antagonist inactive.
Screening CCOc1ccccc1NC(=O)COC(=O)CN(C)S(=O)(=O)c1ccc(C)cc1 returned D1 potentiator inactive, TRHR PAM inactive, D1 ag inactive, TRHR ag inactive and D1 antagonist -45.
For OC(CN1CCN(c2ccccn2)CC1)Cn1c2ccc(Cl)cc2c2cc(Cl)ccc21 (stereo not given) the results were D1 potentiator inactive, TRHR PAM inactive, D1 ag inactive, TRHR ag inactive and D1 antagonist inactive.
`CCOC(=O)N1CCN(C(=O)Cc2c(C(=O)O)n(C)c3ccccc23)CC1` gave D1 potentiator inactive, TRHR PAM inactive, D1 ag inactive, TRHR ag inactive and D1 antagonist inactive.
For COc1cccc(/C=N/N2CCOCC2)c1O the results were D1 potentiator inactive, TRHR PAM inactive, D1 ag inactive, TRHR ag inactive and D1 antagonist inactive.
`CCCNC(=O)c1ccc2c(=O)c(O)c(-c3ccc(OC)cc3)[nH]c2c1` gave D1 potentiator inactive, TRHR PAM inactive, D1 ag inactive, TRHR ag inactive and D1 antagonist -35.
For COC(=O)c1ccc(NC(=O)C(c2ccccc2)N2Cc3ccccc3C2=O)cc1 (stereo not given) the results were D1 potentiator inactive, TRHR PAM inactive, D1 ag inactive, TRHR ag inactive and D1 antagonist inactive.
CCc1ccc(NC(=O)Cn2nnc(C(=O)Nc3ccc(F)cc3)c2N)cc1 was read as D1 potentiator inactive, TRHR PAM inactive, D1 ag inactive, TRHR ag inactive and D1 antagonist inactive.
Cc1nnc(-c2ccccc2)c(=O)n1/N=C/c1c(O)ccc2ccccc12 was read as D1 potentiator inactive, TRHR PAM inactive, D1 ag 113, TRHR ag inactive and D1 antagonist inactive.

Screens from PubChem.
